Our source for the outcome and AC50 values is PubChem BioAssay (EPA / NIEHS).

Each structure is given as a SMILES string. Where “and” joins values, the source holds several entries; their conditions need not be identical. Identical values can stand only once. Results filed as inconclusive are left out. More than one record can exist for a structure, and the calls need not agree. Calls of active or inactive are those of the source. How the source made its calls, unless noted: active means hit-call score of the fitted dose curve at least 0.9, where 1 is the maximum; inactive means score below 0.9.

The nature of experiment [1]: CCTE_Shafer_MEA_acute_per_network_burst_spike_number_std: CCTE's Neural Acute Assay for Standard Deviation of Number of Spikes in a Network Burst, Shafer Lab (AID 2284020).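 Further: fitted for decrease in spike-number SD versus DMSO so actives lower it.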 The method in brief: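 Primary rat cortical neurons on 48-well MEAs (16 electrodes/well) recorded at DIV 13 or 15: 40-min baseline, then 40 min with compound (0.03-40 uM), 37 C. Value is percent change in SD of spikes per network burst, relative to DMSO.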

A short description of experiment [2]: CCTE_Shafer_MEA_acute_per_network_burst_electrodes_number_mean: CCTE's Neural Acute Assay for Mean Number of Electrodes in a Network Burst, Shafer Lab (AID 2284021).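 Further: curves fitted for decreases only so hits reduce electrodes per burst.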 The essentials:
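Percent change from baseline was computed as mean electrode count per network burst, comparing 40 min recordings before and during compound (0.03-40 uM) exposure. Cultures were rat cortical neurons at DIV 13 or 15, recorded on MEAs at 37 C with an adaptive 8x rms threshold.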

The nature of experiment [3]: CCTE_Shafer_MEA_acute_network_burst_percentage: CCTE's Neural Acute Assay for Percentage of Network Bursts, Shafer Lab (AID 2284022).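 Further: curves fitted for loss so actives lower network burst percentage.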 The essentials: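 Network burst percentage (spikes in network bursts divided by total spikes) recorded at 37 C over 40 min baseline and 40 min after compound, 0.03-40 uM, in rat cortical cultures at DIV 13 or 15. Analysed as percent change from baseline versus DMSO.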

Experiment [4] can be described thus: CCTE_Shafer_MEA_acute_cross_correlation_area: CCTE's Neural Acute Assay for Area of Cross Correlation, Shafer Lab (AID 2284024).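 Further: area under pooled inter-electrode spike cross-correlation near zero lag as percent change from own baseline; curves fitted for loss of cross-correlation area so actives lower synchrony.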 The method in brief:
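Percent change in well-wide cross-correlation area (window around zero lag) between 40 min baseline and 40 min post-compound recordings, 37 C; rat cortical cultures on MEA at DIV 13 or 15, dosed 0.03-40 uM, wells needing >/= 10 active electrodes.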

A short description of experiment [5]: CCTE_Shafer_MEA_acute_cross_correlation_HWHM: CCTE's Neural Acute Assay for Cross Correlation at Half Width at Half Maximum, Shafer Lab (AID 2284026).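 Further: percent change per well from pre-dose baseline in spike cross-correlogram half width; hits are a decrease in cross-correlogram half width relative to DMSO.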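 On outcome: spontaneous network firing of rat primary cortical neurons on multiwell microelectrode arrays.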 The essentials: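 Per-well percent change in cross-correlogram half width at half maximum, derived from 40-min recordings before and after compound (0.03-40 uM) at 37 C. Cultures were rat cortical neurons, DIV 13 or 15, with adaptive spike detection at 8x rms.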

Experiment [6] can be described thus: CCTE_Shafer_MEA_acute_synchrony_index: CCTE's Neural Acute Assay for Synchrony, Shafer Lab (AID 2284027).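 Further: network synchrony index of spontaneous spiking in primary rat cortical neurons on MEAs; fitted for loss of signal so actives lower synchrony relative to DMSO.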 The essentials: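 Spontaneous firing of mature rat cortical networks is captured extracellularly on microelectrode arrays at 37 C, with wells needing ≥10 active electrodes. Each compound (0.03-40 uM) is judged by the change in synchrony index from baseline over 40 min.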

The target of experiment [7] is Estrogen receptor (Homo sapiens) (UniProt P03372). The experiment is described as follows: CCTE_Deisenroth_AIME_384WELL_LUC_Active: CCTE's 384-well Estrogen Receptor Transactivation Assay with AIME metabolic competence (ERTA luciferase; metabolism positive), Deisenroth Lab (AID 2284030; active means hit-call score of the fitted dose curve at least 0.9, where 1 is the maximum). The essentials:
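VM7Luc4E2 breast cells were given, for 24 hours, medium pre-incubated for 2 hours with parent chemical (0.002-200 uM, 10 concentrations) and alginate-encapsulated phenobarbital/beta-naphthoflavone-induced rat hepatic S9. Luciferase gain of signal was fitted against 17beta-estradiol; n=4 or more.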

Experiment [8] can be described thus: CCTE_Deisenroth_AIME_384WELL_CTox_Active: Cytotoxicity Assessment (CTOX) in CCTE's 384-well Estrogen Receptor Transactivation Assay with AIME metabolic competence (metabolism positive), Deisenroth Lab (AID 2284037; active means hit-call score of the fitted dose curve at least 0.9, where 1 is the maximum;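 further: chemicals first conditioned 2 h by alginate-bound induced rat liver S9 before cells; activity means signal loss indicating cell death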). The essentials:
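VM7Luc4E2 breast cells received medium pre-incubated 2 h with chemical over alginate microspheres holding induced male Sprague Dawley rat liver S9; viability read 24 h later by protease-substrate fluorescence. Loss of signal, bidirectional fit, 0.002–200 uM.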

For experiment [9], the target named is Estrogen receptor (Homo sapiens) (UniProt P03372). Kind of experiment: CCTE_Deisenroth_AIME_384WELL_LUC_Inactive: CCTE's 384-well Estrogen Receptor Transactivation Assay without AIME metabolic competence (ERTA luciferase; metabolism negative), Deisenroth Lab (AID 2284038; active means hit-call score of the fitted dose curve at least 0.9, where 1 is the maximum;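 further: hits raise estrogen receptor luciferase signal so potencies reflect agonists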). The method in brief: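 Chemicals (10-point series, 0.002 - 200 uM) were incubated 2 hours with alginate-water microsphere lids lacking S9, then the conditioned medium was transferred to VM7Luc4E2 breast cells for 24 hour. Luciferase induction was read by bioluminescence, fitted upward relative to 17beta-estradiol.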

Experiment [10] can be described thus: CCTE_Deisenroth_AIME_384WELL_CTox_Inactive: Cytotoxicity Assessment (CTOX) in CCTE's 384-well Estrogen Receptor Transactivation Assay without AIME metabolic competence (metabolism negative), Deisenroth Lab (AID 2284039; active means hit-call score of the fitted dose curve at least 0.9, where 1 is the maximum;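 further: cell viability via live-cell protease substrate cleaved to fluorescent probe; cells exposed 24 h to medium preincubated 2 h with alginate-water beads without S9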). The essentials: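 Fluorescence from a live-cell protease substrate, read after 24 h in VM7Luc4E2 cells, indicated viability. Test medium came from a 2 h AIME step without hepatic S9 (alginate-water microspheres); concentrations spanned 0.002 - 200 uM, single technical replicate per run.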

Experiment [11] deals with Estrogen receptor (Homo sapiens) (UniProt P03372). The experiment is described as follows: CCTE_Deisenroth_AIME_384WELL_LUC_Shift: CCTE's 384-well Estrogen Receptor Transactivation Assay with AIME metabolic competence data shift (ERTA luciferase; difference in metabolism positive and negative), Deisenroth Lab (AID 2284041).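 Further: shift is response with S9 minus without S9 so positive means metabolism raised ER signal.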 The method in brief:
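Here, parent compounds undergo 2 h phase I metabolism by PB/BNF-induced rat S9 before 24 h transactivation in VM7Luc4E2 cells; the curve models S9-positive minus S9-negative response over a 10-point series.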

Experiment [12] is described as follows: CCTE_Shafer_MEA_dev_firing_rate_mean: CCTE's Neural Network Formation Assay for Mean Firing Rate, Shafer Lab (AID 2284031).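 On AC50: curve fitted for loss of firing so AC50 reflects decreased mean firing rate.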 The method in brief:
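Developing rat cortical networks on MEA plates undergo 12-day compound exposure. Firing frequency, averaged across active electrodes, is integrated as area under the curve over four recording days, referenced to DMSO.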

A short description of experiment [13]: CCTE_Shafer_MEA_dev_per_burst_spike_percent: CCTE's Neural Network Formation Assay for Percent of Spikes in a Burst, Shafer Lab (AID 2284032).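 On AC50: fitted as a decrease in burst spike percentage below DMSO baseline.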 The method in brief:
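Rat primary cortical neurons on 16-electrode MEA wells, dosed from plating day 0 for 12 days with renewal on DIV 5 and 9; spikes-in-bursts percentage averaged over bursting electrodes, collapsed as AUC across days 5, 7, 9, 12; loss direction versus DMSO.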

The nature of experiment [14]: CCTE_Shafer_MEA_dev_active_electrodes_number: CCTE's Neural Network Formation Assay for Number of Active Electrodes, Shafer Lab (AID 2284040; active means hit-call score of the fitted dose curve at least 0.9, where 1 is the maximum;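 on AC50: potency for loss of active electrodes versus DMSO so lower counts are hits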). The method in brief:
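Rat cortical primary cultures, 1.5 x 10^5 cells/well, PEI-coated MEA, laminin drop. Continuous exposure DIV 0–12; full media/compound change DIV 5, 9. Readout: electrodes with mean firing ≥5 spikes/min; AUC across days; loss vs DMSO.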

Experiment [15] can be described thus: CCTE_Shafer_MEA_dev_burst_rate: CCTE's Neural Network Formation Assay for Burst Rate, Shafer Lab (AID 2284042).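 On AC50: potency for loss of burst rate below DMSO control.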 The essentials:
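Developmental network assay measuring how 12-day exposure of rat cortical neuron cultures alters bursting on extracellular MEA recordings. Values are AUC of well-mean burst rate across four recording days, relative to DMSO vehicle.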

Experiment [16] is described as follows: CCTE_Shafer_MEA_dev_bursting_electrodes_number: CCTE's Neural Network Formation Assay for Number of Bursting Electrodes, Shafer Lab (AID 2284043; active means hit-call score of the fitted dose curve at least 0.9, where 1 is the maximum;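 further: potency is for loss of bursting electrodes relative to DMSO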). The essentials:
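Primary rat cortical neurons were cultured on PEI-coated 48-well MEA plates (16 electrodes/well) and exposed from plating through day 12, with compound renewed at feeds on DIV 5 and 9. Electrodes bursting ≥1 per 2 min were counted on DIV 5, 7, 9, 12; trapezoidal AUC taken.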

A short description of experiment [17]: CCTE_Shafer_MEA_dev_per_burst_interspike_interval: CCTE's Neural Network Formation Assay for Burst Interspike Interval, Shafer Lab (AID 2284044).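 Further: mean spike spacing inside bursts as AUC over recordings on days 5 7 9 12.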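 On AC50: potency for a decrease of within-burst interspike interval below DMSO level.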 The method in brief:
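Mean interspike interval within single-electrode bursts, averaged over bursting electrodes, from rat cortical cultures on MEA plates recorded on days 5, 7, 9 and 12. Continuous compound exposure from plating; trapezoidal AUC fitted downward relative to DMSO.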

Experiment [18] can be described thus: CCTE_Shafer_MEA_dev_burst_duration_mean: CCTE's Neural Network Formation Assay for Mean Burst Duration, Shafer Lab (AID 2284045).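 On AC50: curve fitted for loss meaning shorter burst duration than DMSO.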 The method in brief: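 Primary rat cortical neurons on PEI-coated 16-electrode MEA wells, exposed from plating through day 12 with compound renewed at DIV 5 and 9; spontaneous activity recorded days 5, 7, 9, 12. Well-mean burst duration collapsed as trapezoidal AUC, fitted for loss versus DMSO.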

Experiment [19] can be described thus: CCTE_Shafer_MEA_dev_interburst_interval_mean: CCTE's Neural Network Formation Assay for Mean Interburst Interval, Shafer Lab (AID 2284046).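 Further: well-mean interburst interval of bursting electrodes as AUC over four recording days; curve fitted for decrease in interburst interval relative to DMSO.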 The essentials: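 Network formation assay in primary rat cortical cultures, exposed from DIV 0 to 12. Mean interburst interval per well, integrated as AUC over four recordings.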

Chain of Estrogen receptor (Homo sapiens) (P03372 whole entry, looked up): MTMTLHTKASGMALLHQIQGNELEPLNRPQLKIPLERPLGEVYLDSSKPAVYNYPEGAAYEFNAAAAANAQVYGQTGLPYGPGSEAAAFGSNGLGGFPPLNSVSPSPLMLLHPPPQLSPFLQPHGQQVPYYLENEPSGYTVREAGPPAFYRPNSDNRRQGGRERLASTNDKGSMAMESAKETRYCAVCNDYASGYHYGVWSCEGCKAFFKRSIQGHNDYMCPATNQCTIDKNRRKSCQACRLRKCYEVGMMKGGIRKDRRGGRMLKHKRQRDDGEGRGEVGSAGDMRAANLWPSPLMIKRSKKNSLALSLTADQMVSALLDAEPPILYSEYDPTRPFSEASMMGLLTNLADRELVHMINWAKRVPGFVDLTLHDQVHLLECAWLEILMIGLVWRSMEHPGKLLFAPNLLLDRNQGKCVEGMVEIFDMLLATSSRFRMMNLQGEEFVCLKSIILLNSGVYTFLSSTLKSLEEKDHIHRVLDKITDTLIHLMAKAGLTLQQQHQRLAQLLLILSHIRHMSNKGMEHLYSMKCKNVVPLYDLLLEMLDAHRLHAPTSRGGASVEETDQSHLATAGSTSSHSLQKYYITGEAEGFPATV

`CC(C)(OOC(C)(C)c1ccccc1)c1ccccc1`: the molecule was classed as inactive in experiment [1], in [2], in experiment [3], in experiment [4], in experiment [5] and in experiment [6].

On to `CCN(CC)CCO`, for which the molecule was called inactive in experiment [1], in experiment [2], in experiment [3], in experiment [4], in experiment [5] and in experiment [6].

Consider `C[N+](C)(C)CC1CO1` (stereo not given), for which the call in experiment [1], in [2], in experiment [3], in [4], in experiment [5] and in experiment [6] was inactive. The molecule was called inactive in experiment [7], in experiment [8], in experiment [9], in experiment [10] and in [11].

For `ClC1=C(Cl)C2(Cl)C3C(Cl)C=CC3C1(Cl)C2(Cl)Cl` (stereo not given), the result in [1], in experiment [3], in experiment [5], in [6], in experiment [17] and in experiment [18] was inactive. For the same molecule, the AC50 (in general, the concentration at which the activity in the assay is half-maximal) in experiment [2] is 4.31 µM (active); in [4] it was 4.37 µM (active); in [12] it was 4.54 µM (active); in experiment [13], 4.18 µM (active); in experiment [14], 4.27 µM (active); in experiment [15], 2.74 µM (active). Moreover, the AC50 was 2.35 µM (active) in experiment [16] and 2.32 µM (active) in experiment [19].

As for `N#CC(Br)Br`, the outcome in experiment [1], in [2], in experiment [3], in experiment [4], in experiment [5] and in experiment [6] was inactive.

Take `CC(C)COC(=O)c1ccccc1C(=O)OCC(C)C`: the AC50 in experiment [1] is 8.5 µM (active); in experiment [5] it was 5.62 µM (active); in experiment [6], 9.02 µM (active); in experiment [13] it was 23.1 µM (active); in [16] it was 13.8 µM (active); in experiment [17] it was 23.2 µM (active). In experiment [19], the AC50 was 12.8 µM (active). Further, the call in [2], in [3], in experiment [4], in [12], in [15] and in experiment [18] was inactive.

For the molecule `CCOc1cccc(C2(N3CCN(c4ccccc4)CC3)CCC(C)CC2)c1` (stereo not given), the molecule was called inactive in [7], in [8], in experiment [9], in [10] and in experiment [11].

Regarding `CN(C)C(=O)Nc1ccc(Cl)cc1`, the result in [8] and in experiment [10] was inactive.

Regarding `Cc1cccc(N)c1N`, the outcome in [10] was inactive.

On to `COP(=S)(OC)SCN1C(=O)c2ccccc2C1=O`, for which the AC50 in [12] is 83.2 µM (active); in experiment [13] it was 32.8 µM (active) and 51.5 µM (active); in experiment [14], 61.1 µM (active) and 51.5 µM (active); in [15], 61.3 µM (active); in experiment [16] it was 32.6 µM (active) and 51.5 µM (active); in [17], 11.2 µM (active). The call in experiment [12], in experiment [15], in [17], in experiment [18] and in experiment [19] was inactive.

For the molecule `[O-][Cl+]O`, the result in [7], in experiment [12], in experiment [13], in experiment [8], in experiment [9] and in experiment [10] was inactive. The result in [14], in [11], in [15], in [17] and in experiment [19] was inactive. In addition, in experiment [18], the AC50 was 15 µM (active).

Consider `ClCCOCCCl`, for which the molecule was called inactive in experiment [1], in experiment [2], in experiment [3], in experiment [4], in experiment [5] and in experiment [6]. Further, the molecule was classed as inactive in experiment [8] and in experiment [10].

With `Cc1ccc(N)c(N)c1`, the molecule was called inactive in experiment [1], in experiment [2], in experiment [4], in experiment [5], in [8] and in experiment [10]. The half-maximal activity concentration (AC50) in experiment [3] is 9.87 µM (active); in [6], 20 µM (active).

With `CCCCCCCCOC(=O)c1ccc(C(=O)OCCCCCCCC)c(C(=O)OCCCCCCCC)c1`, the call in experiment [8] and in [10] was inactive.
